Screens: PubChem BioAssay, several laboratories
Rows were chosen to be rich in hits. Some 2.8% of all compounds tested hit in one or more screens of this group.
KKLEB tox: reduces viability of KKLEB cystic fibrosis airway cells. KKLEB CF airway cells viability, ATPlite luminescence, overnight; hits give low values; cells stimulated with P. aeruginosa culture filtrate. activity change (cytotoxicity), % at 5 µM. actives 0.36% (n = 360,000). AID 602141;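 active = corrected activity change at or below -50% at 5 µM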
CF NFkB block: cystic fibrosis NF-kB activation inhibition. KKLEB NF-kB-GFP reporter, PAF-induced, GFP fluorescence overnight. AID 588850. inhibition, % at 5 µM. actives 0.86% (n = 360,000);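 active = at least 50% inhibition at 5 µM, scaled per plate between neutral and stimulator controls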;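 also: PAF is a Pseudomonas aeruginosa culture filtrate used as stimulus; plate controls were PAF-stimulated DMSO wells for no effect and unstimulated DMSO wells for full effect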
HIF-2a block: blocks HIF-2a reporter activity; AID 624352; inhibition, % at 18.8 µM; actives 0.72% (n = 360,000); 786-0 RCC cells HIF-2a reporter, luciferase luminescence, overnight;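 active = inhibition of the luminescence signal of 40% or more relative to plate controls, in a single-dose primary screen at 18.75 µM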
Peg3 prom inh: Peg3 promoter activity inhibition; HeLa PEG-Prom luciferase reporter, luminescence, overnight; inhibition, % at 20 µM; actives 1.7% (n = 360,000);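 active = inhibition of at least 50% at 20 µM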
Shn3 inh set2: Schnurri-3 reporter inhibition in Clone20 osteoblasts | Clone20 osteoblast Shn3 3'UTR firefly luciferase, 24 h | inhibition, % at 12.5 µM | actives 0.52% (n = 360,000);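 active = mean inhibition of at least 75% with every replicate also reaching 75%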;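 also: 0% = median of neutral control wells and 100% = pilot-screen positive control compound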
MITF TRPM1 inh: inhibitors of MITF-driven TRPM1 promoter in melanoma cells. actives 0.83% (n = 330,000). AID 488899. inhibition, % at 12.5 µM. SK-MEL-5 TRPM1 promoter luciferase, 24 h;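 active = mean inhibition across replicates of 60% or more, whatever share of single replicates reaches that level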
* = called active by the depositor; . = not tested or not shown.

SMILES	KKLEB tox	CF NFkB block	HIF-2a block	Peg3 prom inh	Shn3 inh set2	MITF TRPM1 inh
Cc1ccc(N=c2oc3cc(O)ccc3cc2C(N)=O)cc1	-23	83*	-140	-172	-48	-34
Cc1ccc(-c2c(C(=O)N/N=C/c3c[nH]c4ccccc34)nnn2-c2nonc2N)cc1	0	-27	20	30	5	11
CC1(C(=O)Nc2ccc3c(c2)OCO3)CCN1C(=O)CCc1ccc(Cl)cc1Cl (configuration not stated)	10	-31	-30	-20	-1	.
O=C1CC(N(CCc2ccccc2)C(=S)Nc2ccccc2)C(=O)N1c1ccc(Br)cc1 (configuration not stated)	-8	11	-30	54*	27	-10
O=C(O)CSc1nnc(COc2cccc3ccccc23)n1Cc1ccccc1	1	-13	22	-3	1	3
Cc1onc(-c2ccccc2)c1C(=O)Nc1sc2c(c1C(N)=O)CCC2	-1	-15	3	16	-5	-4
CC(C)C[C@H]1CNC(=S)N1CC1CCCN1C[C@H](CC(C)C)N1C[C@H](Cc2ccc(O)cc2)N(CC2CCCCCC2)C1=S (some centres not stated)	-1	39	-27	87*	8	11
Cc1ccc(NC(=O)CCC(=O)N/N=C/c2ccc([N+](=O)[O-])o2)cc1C	15	-10	-16	-6	.	79*
CC1CCCC(NC(=O)COC(=O)COc2cccc(F)c2)C1C (configuration not stated)	23	-6	19	12	-22	1
COc1ccc(-c2cc(=O)oc3c(C)c(O)c(CN(C)C)cc23)cc1	-5	55*	19	21	5	1
Cc1c(C#N)c(NC(=O)CCl)n(Cc2ccc(F)cc2)c1C	-58*	73*	26	58*	39	66*
COC(=O)c1cc2c(s1)-c1ccccc1OC2	14	-48	-124	-77	-17	-12
CC(C)NC(=O)C1(C)CCN1C(=O)Cc1ccc(-c2ccccc2)cc1 (configuration not stated)	-21	29	-5	4	-13	.
O=C(NCc1ccc2c(c1)OCO2)c1nc(S(=O)(=O)Cc2ccccc2)ncc1Cl	-22	84*	19	106*	94*	52
CN(CCNC(=O)c1c[nH]c2c1ccc1ccccc12)CCNC(=O)c1c[nH]c2c1ccc1ccccc12	-2	4	-160	97*	1	-32
CCN(Cc1ccc(OC)c(F)c1)C(=O)CCl	0	13	13	40	15	75*
CCCNC(=O)C1(C)CCN(C(=O)c2ccccc2OC)C1 (configuration not stated)	-8	-1	8	-8	-8	.
O=C1C(=O)c2ccccc2C(O)=C1CCCCl	-25	79*	1	40	14	78*
COc1ccc(CNC(=O)Nc2nc(C(N)CCc3ccccc3)cs2)cc1 (configuration not stated)	-6	8	13	88*	0	.
O=C(/C=C/c1ccc(OCc2ccccc2)c(OCc2ccccc2)c1)c1cccnc1	-6	-10	26	37	89*	24
O=C(Nc1ccc(Cl)c(Cl)c1)Nc1ccc(N2CCCC2)c(S(=O)(=O)Nc2ccccc2Cl)c1	-54*	62*	-21	58*	98*	73*
CCOc1c(CNCCCSc2nc(C)cc(C)n2)cccc1OC	2	5	16	-15	1	4
O=C(CSc1nc2ccc(Cl)cc2[nH]1)Nc1ccc2[nH]c(=O)[nH]c2c1	6	-10	8	2	-3	15
Cc1[nH]n(-c2ccccc2)c(=O)c1C(C[N+](=O)[O-])c1ccc(Br)cc1 (configuration not stated)	-11	8	29	103*	83	83*
CCN(CC)c1ccc(NC(=O)CCCCCN2C(=O)c3ccccc3C2=O)cc1	-4	-4	12	10	32	13
SMILES	KKLEB tox	CF NFkB block	HIF-2a block	Peg3 prom inh	Shn3 inh set2	MITF TRPM1 inh
O=C(Nc1nccs1)c1ccc(NC(=O)C2CC=CCC2C(=O)O)cc1 (configuration not stated)	3	7	2	6	-11	0
O=C(CC1(CC2=NS(=O)(=O)c3ccccc3N2)CCCC1)NCCc1ccccc1	2	-5	-12	9	-7	-5
Cc1nn(Cc2ccccc2)c(Cl)c1C(=O)OCC#N	-27	10	20	9	-6	-6
c1ccc(COc2ccccc2CNC23CC4CC(CC(C4)C2)C3)cc1	-12	19	13	75*	-8	7
Cc1cc(Br)c(OCc2ccc(C(=O)N/N=C/c3ccc[nH]3)cc2)c(Br)c1	-85*	71*	8	100*	97*	.
COc1ccc(NC(=O)c2cc3ccccc3oc2=O)c(OC)c1	3	-14	-197	-201	-14	-58
CC(=O)Nc1ccc(NC(=O)c2cccc(C(=O)OC(C)C)n2)cc1	5	-1	1	-2	1	-3
CCc1nnc(NC(=O)c2nc(Cl)ccc2Cl)s1	8	0	-11	9	-2	1
CCc1ccc(S(=O)(=O)Nc2ccc(O)c3ccccc23)cc1	-50	94*	12	21	37	16
O=C1C(Cl)=C(N2CCC(C(=O)O)CC2)C(=O)c2ccccc21	1	14	-7	5	-8	45
Cc1sc2ncnc(N3CCN(S(=O)(=O)c4ccccc4)CC3)c2c1C	-5	9	30	31	94*	2
CC(C)Cn1c(N)c(C(=O)CSc2ccc3c(c2)OCCO3)c(=O)n(C)c1=O	-12	45	11	21	86*	40
Cc1ccc(N=C2NC(=O)/C(=C/c3cn(C)c4ccccc34)S2)cc1C	0	53*	-45	-5	-10	2
COc1ccc(N2CCN(C(=O)COC(=O)c3cnccn3)CC2)cc1	18	-8	-3	-1	0	-2
Oc1[nH]c2ccccc2c1N=NC(=S)N1CCOCC1	26	17	16	53*	.	92*
CN(/N=C\c1ccc(O)c(O)c1)c1nc(-c2ccccc2)cc(-c2ccccc2)n1	-1	-32	-3	10	92*	12
C(=C\c1sc(Nc2ccccc2)n[n+]1-c1ccccc1)/c1ccccc1	0	-11	-100	101*	-18	79*
CC1CN(S(=O)(=O)c2cccc(C(=O)OC(C)C(=O)NC3CCCCC3C)c2)CC(C)O1 (configuration not stated)	5	1	19	12	-8	-2
COc1ccc(-c2cc(-c3cccnc3)c(C#N)c(N)n2)cc1	-4	2	9	5	-24	14
COc1cc([C@@H]2c3cc4c(cc3[C@H](O)[C@H]3COC(=O)[C@H]23)OCO4)cc(OC)c1OC	-28	51*	29	-33	10	61*
COCc1nn2c(N)c(C#N)cnc2c1-c1ccccc1	-4	4	-31	11	95*	10
